Common to all, as to test: PBM; 200 nM protein, PBS
Holding throughout (conditions): dsDNA, one strand shown

Experiment [1] deals with HESX1 (Homo sapiens, UniProt Q9UBX0 95-180, R165K).
For experiment [2], the target named is SHOX (Homo sapiens, UniProt O15266 103-189).
In a further experiment the target is ALX4 (Homo sapiens, UniProt Q9H161 200-286, Q225E).
Experiment [3] deals with HESX1 (Homo sapiens, UniProt Q9UBX0 95-180).
Another experiment has as its target MSX2 (Homo sapiens, UniProt P35548 130-214, R199I).
For experiment [4], the target named is ALX1 (Homo sapiens, UniProt Q15699 118-204, L144V).
For experiment [5], the target named is ALX3 (Homo sapiens, UniProt O95076 139-225, N203Q).
In experiment [6] the target is SHOX (Homo sapiens, UniProt O15266 103-189, R173C).
The target in experiment [7] is ALX1 (Homo sapiens, UniProt Q15699 118-204, L144R).
The target of experiment [8] is ALX3 (Homo sapiens, UniProt O95076 139-225).
Experiment [9] addresses PROP1 (Homo sapiens, UniProt O75360 56-141).
Experiment [10] addresses HESX1 (Homo sapiens, UniProt Q9UBX0 95-180, R109Q).
Experiment [11] concerns the target PROP1 (Homo sapiens, UniProt O75360 56-141, R99H).
Experiment [12] addresses ALX3 (Homo sapiens, UniProt O95076 139-225, L168Q).
The target of experiment [13] is HESX1 (Homo sapiens, UniProt Q9UBX0 95-180, P111T).
Experiment [14] concerns the target ALX3 (Homo sapiens, UniProt O95076 139-225, L168V).
Experiment [15] has as its target PROP1 (Homo sapiens, UniProt O75360 56-141, F88S).
Experiment [16] addresses HESX1 (Homo sapiens, UniProt Q9UBX0 95-180, F115L).
The target in experiment [17] is ALX1 (Homo sapiens, UniProt Q15699 118-204).
In experiment [18] the target is ALX3 (Homo sapiens, UniProt O95076 139-225, N203S).
ALX3 (Homo sapiens, UniProt O95076 139-225, N203S), sequence (O95076 139-225 N203S): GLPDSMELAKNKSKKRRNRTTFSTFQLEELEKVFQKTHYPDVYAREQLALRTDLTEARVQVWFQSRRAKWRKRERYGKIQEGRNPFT

HESX1 (Homo sapiens, UniProt Q9UBX0 95-180, F115L), sequence (Q9UBX0 95-180 F115L): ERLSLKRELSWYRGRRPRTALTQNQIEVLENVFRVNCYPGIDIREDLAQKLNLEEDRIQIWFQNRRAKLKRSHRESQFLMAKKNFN
HESX1 (Homo sapiens, UniProt Q9UBX0 95-180), sequence (Q9UBX0 95-180): as the sequence (Q9UBX0 95-180 F115L) above, with L21F counted along it
HESX1 (Homo sapiens, UniProt Q9UBX0 95-180, R165K), sequence (Q9UBX0 95-180 R165K): as the sequence (Q9UBX0 95-180 F115L) above, with L21F, R71K counted along it
SHOX (Homo sapiens, UniProt O15266 103-189, R173C), sequence (O15266 103-189 R173C): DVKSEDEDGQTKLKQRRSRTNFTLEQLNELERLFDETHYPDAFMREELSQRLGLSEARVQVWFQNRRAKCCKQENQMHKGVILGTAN
HESX1 (Homo sapiens, UniProt Q9UBX0 95-180, P111T), sequence (Q9UBX0 95-180 P111T): as the sequence (Q9UBX0 95-180 F115L) above, with P17T, L21F counted along it
HESX1 (Homo sapiens, UniProt Q9UBX0 95-180, R109Q), sequence (Q9UBX0 95-180 R109Q): as the sequence (Q9UBX0 95-180 F115L) above, with R15Q, L21F counted along it
SHOX (Homo sapiens, UniProt O15266 103-189), sequence (O15266 103-189): as the sequence (O15266 103-189 R173C) above, with C71R counted along it
ALX3 (Homo sapiens, UniProt O95076 139-225, N203Q), sequence (O95076 139-225 N203Q): as the sequence (O95076 139-225 N203S) above, with S65Q counted along it
PROP1 (Homo sapiens, UniProt O75360 56-141), sequence (O75360 56-141): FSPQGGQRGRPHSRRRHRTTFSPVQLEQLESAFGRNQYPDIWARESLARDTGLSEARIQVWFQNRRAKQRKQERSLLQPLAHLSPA
ALX3 (Homo sapiens, UniProt O95076 139-225, L168Q), sequence (O95076 139-225 L168Q): as the sequence (O95076 139-225 N203S) above, with L30Q, S65N counted along it
PROP1 (Homo sapiens, UniProt O75360 56-141, R99H), sequence (O75360 56-141 R99H): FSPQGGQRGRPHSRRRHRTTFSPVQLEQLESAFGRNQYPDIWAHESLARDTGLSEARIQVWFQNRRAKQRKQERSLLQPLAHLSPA
ALX3 (Homo sapiens, UniProt O95076 139-225, L168V), sequence (O95076 139-225 L168V): as the sequence (O95076 139-225 N203S) above, with L30V, S65N counted along it
ALX1 (Homo sapiens, UniProt Q15699 118-204), sequence (Q15699 118-204): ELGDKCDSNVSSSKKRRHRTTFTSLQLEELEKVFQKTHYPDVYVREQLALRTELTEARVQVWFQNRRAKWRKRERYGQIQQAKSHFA
ALX1 (Homo sapiens, UniProt Q15699 118-204, L144R), sequence (Q15699 118-204 L144R): as the sequence (Q15699 118-204) above, with L27R counted along it
MSX2, sequence (P35548 130-214 R199I): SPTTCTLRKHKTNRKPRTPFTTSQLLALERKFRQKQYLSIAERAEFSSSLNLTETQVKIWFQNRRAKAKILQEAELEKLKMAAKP
ALX4, sequence (Q9H161 200-286 Q225E): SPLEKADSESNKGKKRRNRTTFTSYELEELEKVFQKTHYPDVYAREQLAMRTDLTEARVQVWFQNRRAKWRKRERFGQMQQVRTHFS
PROP1 (Homo sapiens, UniProt O75360 56-141, F88S), sequence (O75360 56-141 F88S): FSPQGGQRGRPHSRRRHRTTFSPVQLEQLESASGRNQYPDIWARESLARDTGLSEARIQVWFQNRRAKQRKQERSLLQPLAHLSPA
ALX1 (Homo sapiens, UniProt Q15699 118-204, L144V), sequence (Q15699 118-204 L144V): as the sequence (Q15699 118-204) above, with L27V counted along it
ALX3 (Homo sapiens, UniProt O95076 139-225), sequence (O95076 139-225): as the sequence (O95076 139-225 N203S) above, with S65N counted along it

For the sequence TAATTGGA, the binding signal with HESX1 [1] was 13.4 upbm affinity estimate (log intensity, higher = more binding, comparable within an allelic series); with SHOX [2], 12.6 upbm affinity estimate (log intensity, higher = more binding, comparable within an allelic series); in the experiment with ALX4, 13.7 upbm affinity estimate (log intensity, higher = more binding, comparable within an allelic series); in the experiment with HESX1 [3], 13.3 upbm affinity estimate (log intensity, higher = more binding, comparable within an allelic series); in the experiment with MSX2, 13 upbm affinity estimate (log intensity, higher = more binding, comparable within an allelic series); with ALX1 [4], 12 upbm affinity estimate (log intensity, higher = more binding, comparable within an allelic series). For the same sequence, the binding signal in the experiment with ALX3 [5] is 8.38 upbm affinity estimate (log intensity, higher = more binding, comparable within an allelic series); with SHOX [6], 9.96 upbm affinity estimate (log intensity, higher = more binding, comparable within an allelic series); with ALX1 [7], 11.7 upbm affinity estimate (log intensity, higher = more binding, comparable within an allelic series); in the experiment with ALX3 [8], 12.7 upbm affinity estimate (log intensity, higher = more binding, comparable within an allelic series); with PROP1 [9] it was 11.8 upbm affinity estimate (log intensity, higher = more binding, comparable within an allelic series); with HESX1 [10], 9.97 upbm affinity estimate (log intensity, higher = more binding, comparable within an allelic series). The binding signal with PROP1 [11] is 12 upbm affinity estimate (log intensity, higher = more binding, comparable within an allelic series); with ALX3 [12] it was 10.9 upbm affinity estimate (log intensity, higher = more binding, comparable within an allelic series); with HESX1 [13], 11.9 upbm affinity estimate (log intensity, higher = more binding, comparable within an allelic series); with ALX3 [14], 10.3 upbm affinity estimate (log intensity, higher = more binding, comparable within an allelic series); with PROP1 [15], 7.7 upbm affinity estimate (log intensity, higher = more binding, comparable within an allelic series); with HESX1 [16], 8.04 upbm affinity estimate (log intensity, higher = more binding, comparable within an allelic series). For the same sequence, the binding signal was 12.7 upbm affinity estimate (log intensity, higher = more binding, comparable within an allelic series) with ALX1 [17] and 8.55 upbm affinity estimate (log intensity, higher = more binding, comparable within an allelic series) in the experiment with ALX3 [18].
In the case of CCCAATTA, the binding signal in the experiment with HESX1 [1] is 13.2 upbm affinity estimate (log intensity, higher = more binding, comparable within an allelic series); in the experiment with SHOX [2], 12.5 upbm affinity estimate (log intensity, higher = more binding, comparable within an allelic series); in the experiment with ALX4 it was 13.5 upbm affinity estimate (log intensity, higher = more binding, comparable within an allelic series); with HESX1 [3] it was 13.1 upbm affinity estimate (log intensity, higher = more binding, comparable within an allelic series); with MSX2, 13 upbm affinity estimate (log intensity, higher = more binding, comparable within an allelic series); with ALX1 [4], 11.9 upbm affinity estimate (log intensity, higher = more binding, comparable within an allelic series). Besides, the binding signal with ALX3 [5] is 8.37 upbm affinity estimate (log intensity, higher = more binding, comparable within an allelic series); in the experiment with SHOX [6], 9.78 upbm affinity estimate (log intensity, higher = more binding, comparable within an allelic series); with ALX1 [7] it was 11.6 upbm affinity estimate (log intensity, higher = more binding, comparable within an allelic series); with ALX3 [8] it was 12.6 upbm affinity estimate (log intensity, higher = more binding, comparable within an allelic series); with PROP1 [9], 11.6 upbm affinity estimate (log intensity, higher = more binding, comparable within an allelic series); in the experiment with HESX1 [10], 9.78 upbm affinity estimate (log intensity, higher = more binding, comparable within an allelic series). The binding signal in the experiment with PROP1 [11] is 11.8 upbm affinity estimate (log intensity, higher = more binding, comparable within an allelic series); in the experiment with ALX3 [12], 10.7 upbm affinity estimate (log intensity, higher = more binding, comparable within an allelic series); with HESX1 [13], 11.7 upbm affinity estimate (log intensity, higher = more binding, comparable within an allelic series); in the experiment with ALX3 [14], 10.2 upbm affinity estimate (log intensity, higher = more binding, comparable within an allelic series); with PROP1 [15], 7.5 upbm affinity estimate (log intensity, higher = more binding, comparable within an allelic series); with HESX1 [16], 8.14 upbm affinity estimate (log intensity, higher = more binding, comparable within an allelic series). The binding signal with ALX1 [17] was 12.5 upbm affinity estimate (log intensity, higher = more binding, comparable within an allelic series); in the experiment with ALX3 [18], 8.52 upbm affinity estimate (log intensity, higher = more binding, comparable within an allelic series).
Regarding AGGGACCG, the binding signal in the experiment with HESX1 [1] is 6.62 upbm affinity estimate (log intensity, higher = more binding, comparable within an allelic series); with SHOX [2] it was 7.23 upbm affinity estimate (log intensity, higher = more binding, comparable within an allelic series); with HESX1 [3] it was 6.41 upbm affinity estimate (log intensity, higher = more binding, comparable within an allelic series); in the experiment with SHOX [6], 7.13 upbm affinity estimate (log intensity, higher = more binding, comparable within an allelic series); in the experiment with HESX1 [10], 6.42 upbm affinity estimate (log intensity, higher = more binding, comparable within an allelic series); with HESX1 [13], 6.58 upbm affinity estimate (log intensity, higher = more binding, comparable within an allelic series). In addition, in the experiment with HESX1 [16], the binding signal was 6.26 upbm affinity estimate (log intensity, higher = more binding, comparable within an allelic series).
In the case of GAAGGCGC, the binding signal with HESX1 [1] is 6.55 upbm affinity estimate (log intensity, higher = more binding, comparable within an allelic series); in the experiment with SHOX [2], 7.24 upbm affinity estimate (log intensity, higher = more binding, comparable within an allelic series); with HESX1 [3], 6.36 upbm affinity estimate (log intensity, higher = more binding, comparable within an allelic series); in the experiment with SHOX [6] it was 7.21 upbm affinity estimate (log intensity, higher = more binding, comparable within an allelic series); in the experiment with HESX1 [10] it was 6.47 upbm affinity estimate (log intensity, higher = more binding, comparable within an allelic series); in the experiment with HESX1 [13] it was 6.47 upbm affinity estimate (log intensity, higher = more binding, comparable within an allelic series). The binding signal with HESX1 [16] is 6.58 upbm affinity estimate (log intensity, higher = more binding, comparable within an allelic series).
Take CCGAGCGG: the binding signal in the experiment with HESX1 [1] was 6.41 upbm affinity estimate (log intensity, higher = more binding, comparable within an allelic series); with SHOX [2] it was 6.99 upbm affinity estimate (log intensity, higher = more binding, comparable within an allelic series); with HESX1 [3] it was 6.46 upbm affinity estimate (log intensity, higher = more binding, comparable within an allelic series); in the experiment with SHOX [6], 7.07 upbm affinity estimate (log intensity, higher = more binding, comparable within an allelic series); with HESX1 [10], 6.48 upbm affinity estimate (log intensity, higher = more binding, comparable within an allelic series); with HESX1 [13], 6.49 upbm affinity estimate (log intensity, higher = more binding, comparable within an allelic series). The binding signal with HESX1 [16] was 6.36 upbm affinity estimate (log intensity, higher = more binding, comparable within an allelic series).

Source of the values: PMC11006913.
